Source: PubChem BioAssay (NCATS)
Values without a mark were called inactive. Records with an inconclusive call do not appear. Calls of active or inactive are those of the source. Unless noted, calls come from the whole dose curve; as a rule, active = well fitted curve in the direction sought with a large enough effect; inconclusive = small, poorly fitted or top-dose-only effect, or another doubt; inactive = no such curve, though single readings can be large; an effect the other way counts as inactive or inconclusive.

System: not listed separately
Assay: Cell Viability - LYMP1-002 - Assay at 16 hr (AID 948); note: potency is the fitted concentration of half-maximal effect;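 for activity change, negative = cytotoxicity: 0% = DMSO alone and full effect = 92 µM tetraoctylammonium bromide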
Conditions: LYMP1-002 lymphoblastoid cell viability; series mostly up to 92.2 µM; activity change, negative = cytotoxicity: at the top concentration
Method in brief: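 Human lymphoblastoid cells (LYMP1-002), 2500/well, were preincubated 5 hr at 37 C, then exposed to compounds for 16 hr at 37 C in complete medium. Cellular ATP was read by CellTiter-Glo luminescence after 30 min at room temperature; AC50 from Hill fits.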

| Compound | activity change, negative = cytotoxicity | Potency |
| --- | --- | --- |
| Nc1ccc([N+](=O)[O-])cc1O | -6.97% | – |
| O=C(O)c1cc(O)c(O)c(O)c1 | -14.1% | – |
| O=C1CN(/N=C/c2ccc([N+](=O)[O-])o2)C(=O)N1 | -22.1% | – |
| Nc1nc2ccc([N+](=O)[O-])cc2s1 | -7.86% | – |
| Nc1ccc(O)c([N+](=O)[O-])c1 | -14.2% | – |
| CN(C)CCC(c1ccc(Cl)cc1)c1ccccn1 (stereo unspecified) | -8.47% | – |
| C#C[C@]1(O)CC[C@H]2[C@@H]3CCc4cc(O)ccc4[C@H]3CC[C@@]21C | -15.8% | – |
| CCCCCCCCCCCCCCCCCC(=O)O | -7.23% | – |
| Nc1ccc(O)c(C(=O)O)c1 | -8.4% | – |
| c1ccc2sc(SSc3nc4ccccc4s3)nc2c1 | -7.79% | – |
| O=c1cc(-c2ccccc2)oc2ccccc12 | -10.3% | – |
| CN(C)c1ccc(C(=C2C=CC(=[N+](C)C)C=C2)c2ccccc2)cc1 | – | 1.58 µM (active) |
| CCCOC(=O)c1ccc(O)cc1 | – | inactive |
| CC1(C)S[C@@H]2[C@H](NC(=O)[C@H](N)c3ccccc3)C(=O)N2[C@H]1C(=O)O | 6.32% | – |
| O=C(O)/C=C\C(=O)O | -0.885% | – |
| N=C1N=C(N)c2cc3ccccc3cc21 | – | 39.8 µM (active) |
| CC(C)NCC(O)COc1cccc2ccccc12 (stereo unspecified) | -6.88% | – |
| CN1CCC[C@H]1c1cccnc1 | -2.66% | – |
| COc1cc(CNC(=O)CCCC/C=C/C(C)C)ccc1O | -9.81% | – |
| CN(C)c1ccc(N=NS(=O)(=O)O)cc1 | -11.9% | – |
| COc1cc(/C=C/C(=O)CC(=O)/C=C/c2ccc(O)c(OC)c2)ccc1O | – | 50.1 µM (active) |
| NCCO | -3.08% | – |
| S=c1[nH]c2ccccc2s1 | -5.23% | – |

Target: Pyruvate kinase PKM (Homo sapiens) (UniProt P14618)
Assay: qHTS Assay for Activators of Human Muscle Pyruvate Kinase (AID 954; active = well fitted curve in the direction sought with a large enough effect, not every such curve was filed as active;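 note: 0% = uninhibited enzyme and -100% = no enzyme or full thiadiazolimine inhibition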)
Conditions: purified human muscle pyruvate kinase, luciferase-coupled luminescence, 1 h; series mostly up to 57.5 µM; activity change, negative = inhibition: at the top concentration
Method in brief: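 Purified human PKM2 (0.1 nM) with 0.5 mM PEP (Km) and 0.1 mM ADP in 50 mM imidazole pH 7.2, KCl, MgCl2, 1 h at room temperature; ATP formed read by coupled luciferase luminescence. Normalized to no-enzyme/110 uM thiadiazolimine inhibition; 0.3 nM enzyme column for activation.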

Pyruvate kinase PKM (Homo sapiens), sequence (P14618 whole entry, looked up): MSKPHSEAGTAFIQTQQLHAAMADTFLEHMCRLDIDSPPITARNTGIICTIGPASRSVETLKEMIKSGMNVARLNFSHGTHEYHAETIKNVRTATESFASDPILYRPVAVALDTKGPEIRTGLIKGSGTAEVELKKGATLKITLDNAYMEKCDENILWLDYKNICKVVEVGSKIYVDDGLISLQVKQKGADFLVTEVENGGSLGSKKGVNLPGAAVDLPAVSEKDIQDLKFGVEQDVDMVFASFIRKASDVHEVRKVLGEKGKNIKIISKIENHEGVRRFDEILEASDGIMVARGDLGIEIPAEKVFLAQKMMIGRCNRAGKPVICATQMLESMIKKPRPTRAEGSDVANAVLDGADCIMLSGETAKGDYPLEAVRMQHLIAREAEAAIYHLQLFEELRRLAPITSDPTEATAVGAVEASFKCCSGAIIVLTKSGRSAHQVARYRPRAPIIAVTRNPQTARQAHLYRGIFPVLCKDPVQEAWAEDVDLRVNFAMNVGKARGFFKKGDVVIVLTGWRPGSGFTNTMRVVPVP

| Compound | activity change, negative = inhibition |
| --- | --- |
| CN=c1nc(-c2ccccc2)n(-c2ccccc2)s1 | -89.5% |
| NC(N)=NC(=O)c1nc(Cl)c(N2CCCCCC2)nc1N | -28.4% |
| COc1ccc(/C=C/C(=O)Nc2ccccc2C(=O)O)cc1OC | -83.5% |
| Cc1ccc(O)c(N=Nc2ccccc2)n1 | -113% |
| Cc1cc(NC(=O)Nc2ccc3c(ccn3C)c2)sn1 | -50.7% |
| O=C(O)c1cc(=O)c2ccccc2[nH]1 | -3.85% |
| CN1CCc2cc(NC(=O)Nc3cccnc3)ccc21 | -33.9% |
| O=C(Nc1cccc(C(=O)Nc2ccc(S(=O)(=O)O)c3cc(S(=O)(=O)O)cc(S(=O)(=O)O)c23)c1)Nc1cccc(C(=O)Nc2ccc(S(=O)(=O)O)c3cc(S(=O)(=O)O)cc(S(=O)(=O)O)c23)c1 | -68.6% |
| O=C(Nc1ccccc1)c1cc([N+](=O)[O-])ccc1Cl | -41.8% |

System: not listed separately
Assay: MultiTox-Fluor Cytotoxicity Assay - LYMP1-002 - Live Cells (AID 955); note: potency is the fitted concentration of half-maximal effect; for viability change, negative = cytotoxic: % is set by controls: 0 for no effect and ±100 for the full control effect
Conditions: LYMP1-002 lymphoblastoid live-cell protease fluorescence viability; series mostly up to 46.1 µM; viability change, negative = cytotoxic: at the top concentration
Method in brief: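 Human lymphoblastoid LYMP1-002 cells, 2500/well in complete medium, rested 5 hr at 37 C, then exposed to compounds for 16 hr at 37 C. Live-cell protease cleavage of GF-AFC read by fluorescence (Ex/Em 405/510) after 60 min at room temperature; AC50 from Hill fits.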

| Compound | viability change, negative = cytotoxic | Potency |
| --- | --- | --- |
| Nc1ccc([N+](=O)[O-])cc1O | -8.17% | – |
| O=C(O)c1cc(O)c(O)c(O)c1 | -9.24% | – |
| O=C1CN(/N=C/c2ccc([N+](=O)[O-])o2)C(=O)N1 | -14.8% | – |
| Nc1nc2ccc([N+](=O)[O-])cc2s1 | -12% | – |
| Nc1ccc(O)c([N+](=O)[O-])c1 | -11% | – |
| CN(C)CCC(c1ccc(Cl)cc1)c1ccccn1 (stereo unspecified) | -5.14% | – |
| C#C[C@]1(O)CC[C@H]2[C@@H]3CCc4cc(O)ccc4[C@H]3CC[C@@]21C | -4.41% | – |
| CCCCCCCCCCCCCCCCCC(=O)O | -8.62% | – |
| Nc1ccc(O)c(C(=O)O)c1 | 1.47% | – |
| c1ccc2sc(SSc3nc4ccccc4s3)nc2c1 | 2.86% | – |
| O=c1cc(-c2ccccc2)oc2ccccc12 | -9.99% | – |
| CN(C)c1ccc(C(=C2C=CC(=[N+](C)C)C=C2)c2ccccc2)cc1 | – | 1.58 µM (active) |
| CCCOC(=O)c1ccc(O)cc1 | – | inactive |
| CC1(C)S[C@@H]2[C@H](NC(=O)[C@H](N)c3ccccc3)C(=O)N2[C@H]1C(=O)O | 3.08% | – |
| O=C(O)/C=C\C(=O)O | 12.2% | – |
| N=C1N=C(N)c2cc3ccccc3cc21 | – | 25.1 µM (active) |
| CC(C)NCC(O)COc1cccc2ccccc12 (stereo unspecified) | 2.94% | – |
| CN1CCC[C@H]1c1cccnc1 | 3.76% | – |
| COc1cc(CNC(=O)CCCC/C=C/C(C)C)ccc1O | 5.64% | – |
| CN(C)c1ccc(N=NS(=O)(=O)O)cc1 | -9.85% | – |
| NCCO | -6.62% | – |
| S=c1[nH]c2ccccc2s1 | 3.96% | – |

Target: Pyruvate kinase PKM (Homo sapiens) (UniProt P14618)
Assay: qHTS Assay for Inhibitors of Human Muscle Pyruvate Kinase (AID 958)
Conditions: purified human PKM enzyme activity; series mostly up to 57.5 µM; activity change, negative = inhibition: at the top concentration
Method in brief: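 Screening used highly purified human pyruvate kinase M2 under submaximal activity, with PEP at its Km and ADP below Km. After an hour at room temperature, ATP was read by luciferase luminescence.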

| Compound | Potency | activity change, negative = inhibition |
| --- | --- | --- |
| CN=c1nc(-c2ccccc2)n(-c2ccccc2)s1 | 25.1 µM (active) | – |
| COc1ccc(/C=C/C(=O)Nc2ccccc2C(=O)O)cc1OC | 20 µM (active) | – |
| Cc1ccc(O)c(N=Nc2ccccc2)n1 | 6.31 µM (active) | – |
| Oc1cc2c(cc1O)CN(C(=S)NCCc1ccc(Cl)cc1)CCC2 | – | 47.3% |

Target: Pyruvate kinase (Leishmania mexicana) (UniProt Q27686)
Assay: qHTS Validation Assay for Activators of Leishmania Mexicana Pyruvate Kinase (AID 959)
Conditions: purified L. mexicana pyruvate kinase, enzyme activity; series mostly up to 57.5 µM; activity change, positive = activation: at the top concentration
Method in brief: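 Luminescent ATP detection (PKLight) after a 1 h room-temperature reaction of 0.2 nM LmPYK E451W mutant with 0.5 mM PEP and 0.1 mM ADP at pH 7.2. Activity is normalized to DMSO-only control wells.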

Pyruvate kinase (Leishmania mexicana), sequence (Q27686 2-499 E452W): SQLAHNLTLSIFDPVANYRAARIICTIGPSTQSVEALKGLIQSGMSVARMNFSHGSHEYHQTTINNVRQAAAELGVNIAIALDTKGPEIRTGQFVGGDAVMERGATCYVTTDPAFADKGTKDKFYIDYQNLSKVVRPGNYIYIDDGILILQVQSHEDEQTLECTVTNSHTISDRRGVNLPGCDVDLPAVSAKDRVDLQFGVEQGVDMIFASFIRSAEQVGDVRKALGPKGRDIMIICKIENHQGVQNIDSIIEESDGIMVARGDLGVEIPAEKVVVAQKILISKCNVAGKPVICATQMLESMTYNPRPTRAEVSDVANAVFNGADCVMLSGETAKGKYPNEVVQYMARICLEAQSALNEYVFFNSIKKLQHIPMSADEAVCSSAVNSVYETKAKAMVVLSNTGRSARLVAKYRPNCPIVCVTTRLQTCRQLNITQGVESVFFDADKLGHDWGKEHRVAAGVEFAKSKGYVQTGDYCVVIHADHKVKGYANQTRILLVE

| Compound | activity change, positive = activation | Potency |
| --- | --- | --- |
| CN=c1nc(-c2ccccc2)n(-c2ccccc2)s1 | -99.4% | – |
| NC(N)=NC(=O)c1nc(Cl)c(N2CCCCCC2)nc1N | -34.1% | – |
| COc1ccc(/C=C/C(=O)Nc2ccccc2C(=O)O)cc1OC | -90% | – |
| Cc1ccc(O)c(N=Nc2ccccc2)n1 | -108% | – |
| Cc1cc(NC(=O)Nc2ccc3c(ccn3C)c2)sn1 | -54.4% | – |
| CN1CCc2cc(NC(=O)Nc3cccnc3)ccc21 | -61.2% | – |
| O=C(Nc1cccc(C(=O)Nc2ccc(S(=O)(=O)O)c3cc(S(=O)(=O)O)cc(S(=O)(=O)O)c23)c1)Nc1cccc(C(=O)Nc2ccc(S(=O)(=O)O)c3cc(S(=O)(=O)O)cc(S(=O)(=O)O)c23)c1 | – | 0.398 µM (active) |
| O=C(Nc1ccccc1)c1cc([N+](=O)[O-])ccc1Cl | -33.5% | – |
